This is an account of results in PubChem BioAssay AID1488 (Vanderbilt High Throughput Screening Facility, 2009).

Each structure is given as a SMILES string. Hit rate of the full screen: of about 1,700 compounds, about 310 (18%) were called active. About 25% were inconclusive and are not listed. The entries come from a sample that favours actives as a whole. A number with no mark means an inactive call.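 The calls were made as follows: active = fluorescence change differs from the solvent-only DMSO control mean at a set confidence level in both duplicate runs; inconclusive = differs from solvent-only control mean in just one of two runs; inactive = the rest.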

Muscarinic acetylcholine receptor M1 (Rattus norvegicus), sequence (P08482 whole entry, looked up): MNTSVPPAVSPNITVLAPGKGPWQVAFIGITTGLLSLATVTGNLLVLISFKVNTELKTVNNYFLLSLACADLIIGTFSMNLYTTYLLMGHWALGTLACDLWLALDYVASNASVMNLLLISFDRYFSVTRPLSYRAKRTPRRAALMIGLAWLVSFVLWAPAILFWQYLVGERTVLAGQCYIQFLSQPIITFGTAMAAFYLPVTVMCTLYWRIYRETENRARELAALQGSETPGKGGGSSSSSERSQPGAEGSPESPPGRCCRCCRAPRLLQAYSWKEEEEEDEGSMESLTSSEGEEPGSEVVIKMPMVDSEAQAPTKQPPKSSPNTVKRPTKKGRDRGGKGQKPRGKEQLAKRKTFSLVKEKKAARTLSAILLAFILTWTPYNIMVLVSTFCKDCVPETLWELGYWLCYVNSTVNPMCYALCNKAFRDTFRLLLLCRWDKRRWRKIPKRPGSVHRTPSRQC

This assay addresses Muscarinic acetylcholine receptor M1 (Rattus norvegicus) (UniProt P08482). Put plainly: rat M1 muscarinic receptor agonists, confirmation, CHO-M1 cells, Fluo-4 calcium, duplicate retest (AID 1488).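 Also: an EC20 dose of acetylcholine follows compound addition during the same imaging run; raw fluorescence intensity difference in instrument units with no normalization to controls.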 As to conditions: Fluo-4 calcium fluorescence, agonist mode, at 10 µM, actives lie on both sides.
With `COc1ccccc1NC1=NC(c2ccc(Cl)cc2)N=C(N)N1` (stereo not given), the fluorescence change (max-min) was -28.2 (active).
The value for `O=C(NCCc1ccc2c(c1)OCCO2)c1cc2ccccc2o1` was 25.
Under `O=C(NCCC1=CCCCC1)C1CCN(Cc2cnn(-c3ccccc3)c2-n2cccc2)CC1` stands -25.7 (active); under `CCOC(=O)c1cc2n(c1N)-c1ccccc1C2=O`, 1700 (active).
Under `COc1ccc(CCNC(=O)c2ccco2)cc1` stands -16.3; under `COc1ccccc1Cc1nc(-c2ccc(C)cc2)no1`, -14.
As to `O=C(CSc1nnc(Cn2cnc3ccccc32)o1)c1ccccc1`, the fluorescence change (max-min) was -8.96.
Turning to `Cc1cc(NC(=O)COc2ccc(Cl)cc2Cl)n(CCC#N)n1`, the fluorescence change (max-min) is -3.95.
`CCOc1nc(-c2ccc(OC)cc2)ccc1-c1noc(-c2cc(OC)c(OC)c(OC)c2)n1`: the fluorescence change (max-min) was -5.3.
The value for `CC(=O)OC(C)C[N+](C)(C)C` (stereo not given) was 529 (active); that for `O=C(O)c1ccc(COCC(F)(F)F)cc1` was -6.5.
Under `Cn1c(=O)c2c(nc(SCC(=O)Nc3ccccc3N3CCCCC3)n2C)n(C)c1=O` stands -20.5; under `Cc1cc2cc(CN(Cc3cccs3)Cc3nnnn3CC3CCCO3)c(=O)[nH]c2cc1C` (stereo not given), 7.46.
As for `COc1ccc2nc(N3CCCC(O)C3)c(C#N)cc2c1` (stereo not given), the fluorescence change (max-min) was 206 (active).
With `COCCNC(=O)C(c1ccc(C)o1)N(Cc1cccs1)C(=O)c1snc(C(N)=O)c1N` (stereo not given), the fluorescence change (max-min) was -1.36.
`CCOc1ccc2[nH]c(=O)c(CN(Cc3nnnn3Cc3ccccc3)CC3CCCO3)cc2c1` (stereo not given): the fluorescence change (max-min) was 19.2.
The value for `O=C(COC(=O)CCc1c[nH]c(=O)[nH]1)Nc1ccccc1Cl` was 13.2; that for `c1ccc2c(c1)OCC(CNc1ncnc3nc[nH]c13)O2` (stereo not given) was 512 (active).
Under `CCc1nc(Nc2ccc3nccnc3c2)c2oc3ccccc3c2n1` stands -1.32; under `FC(F)(F)COc1nc(N2CCCCC2)nc(N2CCNCC2)n1`, -8.96; under `CC(NC(=O)CSc1nc2c(cc1C#N)CN(C)CC2)c1ccccc1` (stereo not given), 41.3.
Under `CCOc1ccc2nc(N3CCCN(C(=O)Nc4ccccc4C)CC3)c(C#N)cc2c1` stands 282 (active); under `Fc1ccc2[nH]c3c(N4CCSCC4)ncnc3c2c1`, 6.07.
For `CC(C[N+](C)(C)C)OC(N)=O` (stereo not given), the fluorescence change (max-min) is 389 (active).
Under `O=C(CC1Nc2ccccc2NC1=O)Nc1ccccc1` (stereo not given) stands -7.08; under `CC(C)OCCCNc1ncnc2c1[nH]c1ccc(F)cc12`, 51.6 (active); under `c1cnn(-c2cc(N3CCOCC3)ncn2)c1`, -19.
The value for `O=C1c2ccccc2-c2ncnc3c(N4CCOCC4)cc(N4CCOCC4)c1c23` was -15.7.
For `O=C(CSc1nnc(-c2ccco2)n1Cc1ccccc1)NC(=O)NCc1ccco1`, the fluorescence change (max-min) was -3.05.
In the case of `Cn1c(C(=O)NCCc2ccsc2)cc2c(=O)n(C)c3ccccc3c21`, the fluorescence change (max-min) was -12.8.
Turning to `Cc1cccn2c(=O)c3cc(C#N)c(=NC(=O)c4cccnc4)n(CC4CCCO4)c3nc12` (stereo not given), the fluorescence change (max-min) is 310 (active).
Under `c1n[nH]c(NCc2ccc3c(c2)OCO3)n1` stands -9.45; under `CC(=O)Nc1ccc(NC(=O)CN2CCCC(C)C2)c(Cl)c1` (stereo not given), -10.1; under `CCCN1CC=C2C(C#N)=C(N)C(C#N)(C#N)C(c3cc(OC)ccc3OC)C2C1` (stereo not given), 85.5 (active).
Under `O=C(NCc1ccccn1)c1ccc2nc(-c3ccco3)c(-c3ccco3)nc2c1` stands 28.5; under `COc1cccc2c(C)c(C(=O)O)[nH]c12`, 4.27; under `CCOC(=O)C1CCCN(Cc2nc(N)nc(Nc3ccc(C)cc3)n2)C1` (stereo not given), 127 (active).
Under `O=C(Cn1cc(C(=O)c2cccs2)c2ccccc21)NCc1cccs1` stands -4.9.
In the case of `CCOc1cc(-c2nc3cc(C)ccn3c2NCC2CCCO2)ccc1O` (stereo not given), the fluorescence change (max-min) is -30.6 (active).
The value for `Cc1nn2c(c1-c1ccccc1)N=C(c1ccco1)CC2c1ccccc1` (stereo not given) was 21.8; that for `CC(C)(C)c1cc(CN2CCN(CCC#N)CC2)cc(C(C)(C)C)c1O` was 23.3.
The value for `Cc1nc(CNS(=O)(=O)c2ccc(Oc3ccccc3)cc2)cs1` was -2.69; that for `O=C(CSc1nc2ccccc2o1)N1CCN(c2ccc(Cl)cc2)CC1` was -34.5 (active); that for `CN1C(=O)c2ccc(NC(=O)c3c(F)c(F)c(F)c(F)c3F)cc2C1=O` was 1.53.
Under `O=C(Nc1ccccc1N1CCN(C(=O)c2ccccc2)CC1)c1ccc2c(c1)OCO2` stands -2.28.
In the case of `Cc1ccc2oc(=O)c3cnn(CC(=O)N4CCN(c5ccccn5)CC4)c3c2c1`, the fluorescence change (max-min) is -16.8.
The value for `COc1ccc(C(C(O)C(=O)c2c[nH]c3ccccc23)N2CCN(c3ccccc3)CC2)cc1` (stereo not given) was -11.7; that for `O=C(Nc1cccc(NC(=O)N2CCN(c3ccccc3)CC2)c1)N1CCN(c2ccccc2)CC1` was 1.01.
Under `CC1CCCC(C)N1C(=O)CN1CCN(c2nc(-c3ccc(F)cc3)cs2)CC1` (stereo not given) stands -5.14; under `O=C(c1ccccc1)c1ccc(OC(=O)N2CCCC2)cc1`, -8.75; under `CCN(CC)c1ccc2cc(C(=O)O)c(=O)oc2c1`, 153 (active).
Under `CCOc1ccc(NC(=O)N2CC=C(n3c(=O)[nH]c4ccccc43)CC2)cc1` stands -24; under `CCN(CC)c1ccc2oc(=O)c(C)nc2c1`, 165 (active).
For `COc1ccccc1N1CCN(C(=O)c2c(-c3c(Cl)cccc3Cl)noc2C)CC1`, the fluorescence change (max-min) is -19.2.
On to `C(=N\n1cnnc1)/c1cccnc1`, for which the fluorescence change (max-min) is -17.4.
Under `COc1ncnc2c1N=C1CC(C)(C)CC(N)=C1S2` stands 175 (active); under `Cc1ccc(C(=O)COc2cccc(NC(=O)c3ccco3)c2)cc1`, 131 (active); under `CCN=C1SC(CC(=O)Nc2ccc(C)cc2)C(=O)N1CC` (stereo not given), -26.1 (active).
As for `N#CC1=C(N)Oc2c(sc3ccccc23)C1c1ccco1` (stereo not given), the fluorescence change (max-min) was 140 (active).
Under `COc1cccc(-n2cc3c(c2-c2ccccc2)c(=O)n(C)c(=O)n3C)c1` stands -22.4; under `O=C(Nc1nc(-c2ccc3c(c2)OCO3)cs1)c1ccncc1`, -8.33; under `COC(=O)c1ccc(CSc2nc3ccccc3c(=O)n2-c2cccc(OC)c2)o1`, -9.69.
On to `CCOc1cc(N2CCOCC2)c(OCC)cc1NC(=O)COc1cccc2cccnc12`, for which the fluorescence change (max-min) is -14.8.
Regarding `CCOC(=O)CSc1nc2c(sc(=S)n2CCc2ccccc2)c(=O)n1Cc1ccco1`, the fluorescence change (max-min) is -34.1 (active).
Under `Cc1ccc(S(=O)(=O)Nc2ccc3ncccc3c2)cc1` stands 17.4.
